Calls of active or inactive are those of the source. How the source made its calls: active means hit-call score of the fitted dose curve at least 0.9, where 1 is the maximum; inactive means score below 0.9.

The nature of the first assay: ATG_EGR_CIS: Attagene CIS-FACTORIAL HepG2 Assay for human Early Growth Response 1 (EGR1) (AID 2282938). The settings on record: HepG2 Attagene CIS-FACTORIAL EGR reporter mRNA; actives raise or lower the signal. The essentials: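 Read-out: fluorescent reporter-mRNA fragments resolved by capillary electrophoresis after RT-PCR, 24 h post-dose in transiently transfected HepG2. Endogenous transcription-factor activity reported via cis-element-regulated reporter units; gain or loss fitted relative to DMSO.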
As to `OC[C@@H](O)[C@H]1O[C@@H]2O[C@H](C(Cl)(Cl)Cl)O[C@@H]2[C@H]1O`, the outcome was inactive.
Consider `O=C(Cc1ccccc1)OCCc1ccccc1`, for which the outcome was inactive.
Same read-out and setting: the value for `CCC[N+](CCC)(CCC)CCC` was “inactive”; that for `N#Cc1ccccc1Cl` was “inactive”.
As to `Cc1cc(C(C)(C)c2ccc(O)c(C)c2)ccc1O`, the AC50 is 32.4 µM (active).
As for `C#CCO`, the compound was classed as inactive.
Take `O=NN1CCOCC1`: the compound was called inactive.
Turning to `CCCSP(=S)(OCC)Oc1ccc(Cl)cc1Cl` (centres undefined), the result was inactive.
As for `COCCl`, the result was inactive.
`CNC(=O)O/N=C/C(C)(C)S(C)(=O)=O`: the compound was called inactive.
On the same count and under the same terms, the value for `c1cc[c]([Sb]([c]2ccccc2)[c]2ccccc2)cc1` was “inactive”.
Take `CN(N=O)C(N)=O`: the result was inactive.
In the case of `CCC[CH2][Sn]([CH2]CCC)([CH2]CCC)[CH2]CCC`, the AC50 is 5.14 µM (active).
The same measure, in the same setting: the value for `CC(c1ccccc1)(c1ccc(O)cc1)c1ccc(O)cc1` was 12.3 µM (active); that for `C[CH2][Hg][S]c1ccccc1C(=O)O` was 3.71 µM (active).
As for `O=C(Nc1ccc(Br)cc1)c1cc(Br)cc(Br)c1O`, the AC50 was 52.9 µM (active).
On to `COC(F)(C(F)(F)C(F)(F)F)C(F)(C(F)(F)F)C(F)(F)F` (centres undefined), for which the outcome was inactive.
For the compound `Clc1cccc(Cl)c1`, the compound was classed as inactive.
The same measure, in the same setting: then `CC1CC(=O)O1` (centres undefined), with “inactive”; and `CCCCCCCCCCCCBr`, with “inactive”; and `Cc1ccc2nc3sc(=O)sc3nc2c1`, with “inactive”.
With `ClCCCCl`, the compound was called inactive.
On the same count and under the same terms, then `Brc1c(Br)c(Br)c(Oc2c(Br)c(Br)c(Br)c(Br)c2Br)c(Br)c1Br`, with “inactive”; and `Clc1cccc(Cl)c1Cl`, with “inactive”.
As for `CC(C)(c1ccc(O)c(-c2ccccc2)c1)c1ccc(O)c(-c2ccccc2)c1`, the AC50 was 5.2 µM (active).
Regarding `Clc1cnc(Oc2ccc(Oc3ncc(Cl)cc3Cl)cc2)c(Cl)c1`, the outcome was inactive.
Consider `CCOP(=S)(OCC)OP(=S)(OCC)OCC`, for which the call was inactive.
Regarding `CCCCCCCCBr`, the compound was classed as inactive.
On the same count and under the same terms, then `CC1(C)COP(Oc2ccccc2)OC1`, with “inactive”; and `Cc1ccc(CCl)cc1`, with “inactive”.
In the case of `Cc1c([N+](=O)[O-])c(C)c([N+](=O)[O-])c(C(C)(C)C)c1[N+](=O)[O-]`, the call was inactive.
On the same count and under the same terms, the value for `CC(C)N(C(=O)CCl)c1ccccc1` was “inactive”; that for `Brc1ccc(Oc2c(Br)cc(Br)cc2Br)c(Br)c1` was “inactive”.
The same measure, in the same setting: then `O=NN1CCCCCCC1`, with “inactive”.
Same read-out and setting: then `CC[N+](CC)(CC)CC`, with “inactive”; and `O=NN1CCCCCC1`, with “inactive”.
For the compound `COC(=O)Nc1cccc(OC(=O)Nc2cccc(C)c2)c1`, the compound was called inactive.
As for `COP(=S)(OC)Oc1cc(Cl)c(I)cc1Cl`, the AC50 is 41.3 µM (active).
For `Cc1cc(Cl)ccc1OCCCC(=O)O`, the call was inactive.

The nature of another assay: ATG_M_19_CIS: Attagene CIS-FACTORIAL HepG2 Assay for M19 Transcription Factor (Internal Marker) (AID 2282939). The settings on record: HepG2 Attagene CIS-FACTORIAL M19 internal marker reporter; actives raise or lower the signal. The essentials:
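Signals come from fluorescence of labelled reporter-specific PCR fragments resolved by capillary electrophoresis, following 24 h treatment of HepG2 cells transfected with cis-promoter reporter units; activity was fitted in both directions relative to DMSO.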
As to `O=C(Cc1ccccc1)OCCc1ccccc1`, the result was inactive.
On the same count and under the same terms, the value for `N#Cc1ccccc1Cl` was “inactive”.
Still for that read-out and setting: then `Cc1cc(C(C)(C)c2ccc(O)c(C)c2)ccc1O`, with “inactive”; and `C#CCO`, with “inactive”; and `COCCl`, with “inactive”.
Still for that read-out and setting: then `CN(N=O)C(N)=O`, with “inactive”; and `CCC[CH2][Sn]([CH2]CCC)([CH2]CCC)[CH2]CCC`, with “inactive”; and `CC(c1ccccc1)(c1ccc(O)cc1)c1ccc(O)cc1`, with “inactive”.
As for `O=C(Nc1ccc(Br)cc1)c1cc(Br)cc(Br)c1O`, the outcome was inactive.
Still for that read-out and setting: the value for `COC(F)(C(F)(F)C(F)(F)F)C(F)(C(F)(F)F)C(F)(F)F` (centres undefined) was “inactive”.
Same read-out and setting: then `Clc1cccc(Cl)c1`, with “inactive”.
In the case of `CC1CC(=O)O1` (centres undefined), the compound was classed as inactive.
`ClCCCCl`: the outcome was inactive.
On the same count and under the same terms, the value for `Brc1c(Br)c(Br)c(Oc2c(Br)c(Br)c(Br)c(Br)c2Br)c(Br)c1Br` was “inactive”; that for `Clc1cccc(Cl)c1Cl` was “inactive”; that for `CCOP(=S)(OCC)OP(=S)(OCC)OCC` was “inactive”.
The same measure, in the same setting: then `CCCCCCCCBr`, with “inactive”; and `CC1(C)COP(Oc2ccccc2)OC1`, with “inactive”; and `Cc1c([N+](=O)[O-])c(C)c([N+](=O)[O-])c(C(C)(C)C)c1[N+](=O)[O-]`, with “inactive”.
On the same count and under the same terms, then `O=NN1CCCCCCC1`, with “inactive”; and `CC[N+](CC)(CC)CC`, with “inactive”.
As to `O=NN1CCCCCC1`, the call was inactive.
With `COC(=O)Nc1cccc(OC(=O)Nc2cccc(C)c2)c1`, the compound was called inactive.
For the compound `COP(=S)(OC)Oc1cc(Cl)c(I)cc1Cl`, the compound was called inactive.
On the same count and under the same terms, then `Cc1cc(Cl)ccc1OCCCC(=O)O`, with “inactive”.

A further assay can be described thus: ATG_ERE_CIS: Attagene CIS-FACTORIAL HepG2 Assay for Estrogen Response Element (ERE) (AID 2282940). Particulars: HepG2 ERE cis-reporter, Attagene RNA transcript; actives raise or lower the signal. The essentials: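 Fluorescence of capillary-separated, FAM-labelled reporter cDNA fragments indicates reporter mRNA levels in HepG2 cells exposed to chemicals for 24 h. Transient transfection with cis-regulated units; data fitted in both directions against DMSO.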
In the case of `CCC[N+](CCC)(CCC)CCC`, the compound was called inactive.
For the compound `C#CCO`, the compound was called inactive.
The same measure, in the same setting: then `O=NN1CCOCC1`, with “inactive”; and `CNC(=O)O/N=C/C(C)(C)S(C)(=O)=O`, with “inactive”.
Still for that read-out and setting: then `Cc1ccc2nc3sc(=O)sc3nc2c1`, with “inactive”; and `CC(C)(c1ccc(O)c(-c2ccccc2)c1)c1ccc(O)c(-c2ccccc2)c1`, with “inactive”.
Regarding `Cc1ccc(CCl)cc1`, the result was inactive.
On to `Cc1c([N+](=O)[O-])c(C)c([N+](=O)[O-])c(C(C)(C)C)c1[N+](=O)[O-]`, for which the AC50 is 23.7 µM (active).
For `CC(C)N(C(=O)CCl)c1ccccc1`, the call was inactive.
Same read-out and setting: the value for `Brc1ccc(Oc2c(Br)cc(Br)cc2Br)c(Br)c1` was “inactive”; that for `O=NN1CCCCCCC1` was “inactive”.

A short description of another assay: ATG_Ets_CIS: Attagene CIS-FACTORIAL HepG2 Assay for human Erythroblast Transformation Specific (ETS) (AID 2282941). Particulars: HepG2 ETS cis-reporter transcription, actives raise or lower the signal. The gist of the method: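 After transient cis-reporter transfection, HepG2 cells receive test chemical for 24 h. Reporter mRNA levels, measured by RT-PCR and capillary electrophoresis fluorescence, are analysed bidirectionally relative to the DMSO baseline.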
In the case of `OC[C@@H](O)[C@H]1O[C@@H]2O[C@H](C(Cl)(Cl)Cl)O[C@@H]2[C@H]1O`, the call was inactive.
On the same count and under the same terms, then `O=C(Cc1ccccc1)OCCc1ccccc1`, with “inactive”; and `CCC[N+](CCC)(CCC)CCC`, with “inactive”; and `N#Cc1ccccc1Cl`, with “inactive”.
For the compound `Cc1cc(C(C)(C)c2ccc(O)c(C)c2)ccc1O`, the AC50 was 20.2 µM (active).
Turning to `O=NN1CCOCC1`, the outcome was inactive.
The same measure, in the same setting: then `CCCSP(=S)(OCC)Oc1ccc(Cl)cc1Cl` (centres undefined), with “inactive”.
Turning to `CNC(=O)O/N=C/C(C)(C)S(C)(=O)=O`, the outcome was inactive.
The same measure, in the same setting: then `c1cc[c]([Sb]([c]2ccccc2)[c]2ccccc2)cc1`, with “inactive”.
The same measure, in the same setting: then `CN(N=O)C(N)=O`, with “inactive”.
In the case of `CC(c1ccccc1)(c1ccc(O)cc1)c1ccc(O)cc1`, the AC50 is 20.1 µM (active).
Regarding `O=C(Nc1ccc(Br)cc1)c1cc(Br)cc(Br)c1O`, the AC50 was 4.61 µM (active).
On to `COC(F)(C(F)(F)C(F)(F)F)C(F)(C(F)(F)F)C(F)(F)F` (centres undefined), for which the result was inactive.
Take `Clc1cccc(Cl)c1`: the call was inactive.
Take `CC1CC(=O)O1` (centres undefined): the compound was called inactive.
On to `CCCCCCCCCCCCBr`, for which the call was inactive.
As to `Cc1ccc2nc3sc(=O)sc3nc2c1`, the AC50 was 45.9 µM (active).
For the compound `ClCCCCl`, the outcome was inactive.
As for `Clc1cccc(Cl)c1Cl`, the call was inactive.
The same measure, in the same setting: the value for `Clc1cnc(Oc2ccc(Oc3ncc(Cl)cc3Cl)cc2)c(Cl)c1` was “inactive”; that for `CCOP(=S)(OCC)OP(=S)(OCC)OCC` was “inactive”; that for `CCCCCCCCBr` was “inactive”.
Same read-out and setting: the value for `Cc1ccc(CCl)cc1` was “inactive”; that for `CC(C)N(C(=O)CCl)c1ccccc1` was “inactive”.
Still for that read-out and setting: the value for `Brc1ccc(Oc2c(Br)cc(Br)cc2Br)c(Br)c1` was “inactive”.
As for `CC[N+](CC)(CC)CC`, the outcome was inactive.
Still for that read-out and setting: the value for `COC(=O)Nc1cccc(OC(=O)Nc2cccc(C)c2)c1` was “inactive”.
As for `COP(=S)(OC)Oc1cc(Cl)c(I)cc1Cl`, the AC50 was 39.9 µM (active).
For the compound `Cc1cc(Cl)ccc1OCCCC(=O)O`, the result was inactive.

By AC50 is commonly meant the concentration at which the activity in the assay is half-maximal.

These data come from PubChem BioAssay (EPA / NIEHS).
